High-throughput results (PubChem)
Compounds with a hit are over-represented: about 19% of the library has one in this group of screens.
MCF10A rereplic: induces DNA re-replication in MCF 10a normal breast cells | hit rate 2.9% among 350,000 | Potency, µM (series often up to 46.1 µM), for inactives: at the highest dose activity, positive = re-replication, actives largely listed as activators | AID 624296 | MCF 10A DNA re-replication, Hoechst nuclear intensity, 48 h; further: potency means the concentration at half of the fitted maximal effect; % of control where 0% means no effect; nearly all actives have a fitted effect of over 50% in size
SW480 rerep: induces DNA re-replication in SW480 colon adenocarcinoma cells. hit rate 1.8% among 340,000. Potency, µM (titrated, usually from 46.1 µM), for inactives: at the top dose re-replication activation, actives largely listed as activators. SW480 DNA re-replication, Hoechst DNA content imaging, 48 h; further: potency means the concentration at half of the fitted maximal effect; % of control where 0% means no effect; nearly all actives have a fitted effect of over 55% in size
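Readout is total intensity of Hoechst-stained nuclei, excited at 405 nm and collected at 500-530 nm. Compound treatment lasted 48 hr at 37 C in 5% CO2 before staining.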
DT40 TDP1 CPT: DT40-hTDP1 cell growth loss with CPT; chicken DT40 Tdp1-/-;hTDP1 cells + 20 nM CPT, ATP luminescence, 48 h; Potency, µM (top dose mostly 46.2 µM), for the others: at the highest dose activity change, negative = growth inhibition, hits mostly inhibitors; hit rate 12% among 420,000; AID 686979; further: potency means the concentration at half of the fitted maximal effect; on the % scale 0 is the no-effect control and ±100 the full control effect; nearly all actives have a fitted effect of over 55% in size
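Cell growth measured by CellTiter-Glo luminescence after a minimum 48 h, 37 C compound exposure with 20 nM CPT in Tdp1-knockout DT40 cells stably expressing hTDP1, seeded 400/well; qHTS titration format.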
TDP1 cell noCPT: qHTS for Inhibitors of human tyrosyl-DNA phosphodiesterase 1 (TDP1): qHTS in cells in absence of CPT; DT40 Tdp1-/- hTDP1 cells, no CPT, ATP luminescence, 48 h; Potency, µM (titrated, usually from 46.2 µM), for the others: at the highest dose activity change, negative = growth inhibition, usual class: inhibitors; hit rate 15% among 420,000; further: potency means the concentration at half of the fitted maximal effect; on the % scale 0 is the no-effect control and ±100 the full control effect; nearly all actives have a fitted effect of over 55% in size
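Stably hTDP1-transfected Tdp1-null chicken DT40 cells were treated with library compounds minus camptothecin and grown for at least 48 hr at 37 °C, after which cellular ATP was quantified by luminescence.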
Chronic BCR inh: chronic active BCR signaling inhibition. hit rate 0.05% among 340,000. AID 493014. Potency, µM (doses to about 46.1 µM), inactives show at the top dose activity change, negative = inhibition, hits mostly inhibitors. ABC-DLBCL IkBa-CBG/CBR reporter, luminescence ratio, 4 h; active means well fitted inhibition curve with a large enough effect in the signal ratio, with a control signal flat, not every such curve was filed as active; inconclusive means small, poorly fitted or top-dose-only effect, or effect the other way, or a change in a side signal; the % refers to the signal ratio;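 further: potency means the concentration at half of the fitted maximal effect; plate controls were basal doxycycline-induced cells for no effect and cells given 10 µM MG132 for full effect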
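Cell line TMD8 (human ABC DLBCL), stably expressing tet-inducible CBG68-IkBa fusion and CBR; IMDM/0.5% FBS; cpd up to 46 uM; dox induction, 4 h, 37C/5% CO2; dual luminescence; green/red ratio; MG132 control.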
IL-1B inflam inh: inflammasome signaling inhibition, IL-1 beta readout | THP-1 LPS/ATP IL-1B secretion, AlphaLISA, 16 h; hits give low values | activity change, % at 57.5 µM | hit rate 4.7% among 360,000; in the data active means activity change below about -50%; inconclusive means mostly about -30% to -49%; further: on the % scale 0 is the no-effect control and ±100 the full control effect
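THP-1 cells pretreated 1 hr with compounds (up to 57.5 uM final), then stimulated with LPS (250 ng/mL final) plus ATP (1.25 mM final); secreted IL-1B measured by AlphaLISA after 16 hr, decreased signal indicating inhibition.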
The depositor's hits bear a star; ? = inconclusive; . = not tested or not shown. Unless noted, the call rests on the fitted dose curve; in most records, active means well fitted curve in the direction sought with a large enough effect; inconclusive means small, poorly fitted or top-dose-only effect, or another doubt; inactive means no such curve, though single readings can be large; an effect the other way counts as inactive or inconclusive.

SMILES	MCF10A rereplic	SW480 rerep	DT40 TDP1 CPT	TDP1 cell noCPT	Chronic BCR inh	IL-1B inflam inh
COc1ccc(Nc2ccc(OC)cc2)cc1	3%	20%	-15%	-4%	11%	-52*
CNC(=O)C(=O)NCC1CCCN1S(=O)(=O)c1cccs1 (centres undefined)	7%	23µM*	11%	-4%	?	35
Cc1cccc(-n2ncc3c(NCc4ccco4)ncnc32)c1	16µM*	?	13µM*	12µM*	?	-9
O=C(CCN1C(=O)/C(=C/c2ccccc2)SC1=S)N1CCCCCC1	?	?	12µM*	21µM*	-8%	-101*
CCCCCCNC(=O)CCCCCNS(=O)(=O)c1ccc(OC)cc1	?	-1%	18µM*	?	2%	-24
Cc1cc(C)c2nc(N3CCC(C(=O)NCCCN4CC(C)CC(C)C4)CC3)sc2c1 (centres undefined)	?	-3%	?	23µM*	?	-17
O=S1(=O)C[C@@H](N2CCC(Cc3ccccc3)CC2)[C@H](COCc2ccccc2)N1	.	.	18µM*	23µM*	.	18
CCc1cccc(OCC2Cn3c(nc4c3c(=O)[nH]c(=O)n4C)O2)c1 (centres undefined)	-1%	-9%	8.2µM*	?	0%	47
O=C(c1cn(-c2ccccc2)nc1-c1cccs1)N1CCN(c2ccccc2)CC1	6.5µM*	2.9µM*	7.3µM*	7.3µM*	-5%	10
CCCn1c(SC(C(=O)Nc2cc(C)ccc2OC)c2ccccc2)nc2ccccc2c1=O (centres undefined)	19%	.	18µM*	15µM*	9%	9
CCOc1ccc(NC(=O)CN(C)C(=O)c2c(-c3c(F)cccc3Cl)noc2C)cc1OCC	-2%	-67%	?	-21%	-9%	-8
COc1ccc(/C=C/C(=O)NC(=S)NNC(=O)c2cc(OC)c(OC)c(OC)c2)cc1	3%	-3%	?	9.2µM*	-11%	84
CCCCNc1ncnc2sc3c(c12)CCN(CCC)C3	5%	-3%	?	?	2%	0
O=C1NC(=O)C2(CCCc3c([N+](=O)[O-])cccc32)N1 (centres undefined)	.	.	23%	-4%	.	1
COc1ccc(-c2nnc(-c3ccccc3)o2)cc1OC	-1%	-1%	-22%	?	?	?
Cc1cc(=O)c2ccccc2[nH]1	-1%	2%	-21%	-13%	4%	21
CCC(CC)CN1CCC(CN2C(=S)NC[C@@H]2CC(C)C)CC1	-6%	0%	?	-19%	.	0
O=C1CCC(=O)N1CO	-1%	0%	-21%	-11%	.	.
Cc1ccc(Cl)cc1N1CCN(C(=O)Cn2ncn3cccc3c2=O)CC1	-2%	2%	21µM*	?	6%	8
CCN1CCN(c2nc3ccccc3nc2NS(=O)(=O)c2ccc(NC(C)=O)cc2)CC1	-9%	-4%	1%	-2%	1%	18
CC1CCN(S(=O)(=O)c2ccc(NC(=O)CNC3CCCCC3)cc2)CC1	26%	?	?	?	-12%	-87*
CCCC(OC(=O)CN1C(=O)COc2ccccc21)C(=O)NC1CCCC1 (centres undefined)	-13%	-1%	0%	0%	-15%	1
